Bioassay records: PubChem BioAssay, National Center for Advancing Translational Sciences (NCATS)
Most compounds without a hit are left out; they make up all but 3% or so of the library.
SARS PLP yeast: qHTS of Yeast-based Assay for SARS-CoV PLP | 330,000 tested, 0.19% active | AID 485353, 2010 | Potency, µM (doses to about 32.9 µM), for inactives: top-dose activity, positive = growth rescue, hits mostly activators | S. cerevisiae expressing SARS-CoV PLpro, growth rescue; calls by dose curve; note: 0% is about no effect; nearly all actives have a fitted effect of over 55% in size
Sm TGR block: qHTS Assay for the Inhibitors of Schistosoma Mansoni Peroxiredoxins; purified TGR, DTNB reduction, TNB absorbance 405 nm; 360,000 tested, 3% active; Schistosoma mansoni thioredoxin glutathione reductase (TGR), Q962Y6; Potency, µM (doses to about 114 µM), for inactives: at the top dose activity change, negative = inhibition, most hits filed as inhibitors; active = well fitted inhibition curve with a large enough effect; inconclusive = small, poorly fitted or top-dose-only effect; inactive = no such curve, though single readings can be large or run the other way; note: % is set by controls: 0 for no effect and ±100 for the full control effect; nearly all actives have a fitted effect of over 60% in size
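Kinetic colorimetric format: TGR-catalysed, NADPH-driven DTNB reduction monitored via TNB absorbance. Enzyme dispensed at 20 nM; compound exposure 15 min at room temperature before reaction start.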
Active calls of the source: *; ? = inconclusive; . = no result shown. Potency is the fitted concentration of half-maximal effect.

SMILES	SARS PLP yeast	Sm TGR block
Cc1c(Cl)cccc1-n1c(CCC(=O)O)ccc1-c1cccs1	.	40µM*
CC(=NCc1ccco1)c1c(O)n(C)c(=O)n(C)c1=O	9%	-17%
Cc1cccc(NC(=O)CS(=O)(=O)c2cccc3nsnc23)c1	.	-12%
Fc1ccc(C(c2nnnn2C2CCCC2)N(Cc2ccco2)CC2CCCO2)cc1 (centres undefined)	-18%	-11%
Fc1ccc(CNc2ccccn2)cc1	4%	2%
COC(=O)N/N=C(C)\C=C\c1ccco1	4%	45µM*
COc1ccc(N2CCN(C(=O)CCc3c(C)nn(-c4ccc(N5CCCC5)nn4)c3C)CC2)cc1	.	-5%
CCOC(=O)C1=C(CC)OC(N)=C(C#N)C1c1ccc(NC(C)=O)cc1 (centres undefined)	21%	11µM*
CC1CCN(S(=O)(=O)c2ccc(NC(=O)Cc3ccc(S(=O)(=O)N4CCOCC4)s3)cc2)CC1	0%	79µM*
COCCCn1c(C)cc(C(=O)CN2c3cccc4cccc(c34)S2(=O)=O)c1C	-2%	22µM*
O=C(/C=C\c1ccco1)c1ccc(NC(=O)c2ccco2)cc1	-3%	4µM*
COc1cccc(CN(C)CC(=O)Nc2cccc3ccccc23)c1	-7%	-3%
Oc1ccc(/C=N/Nc2ccnc3cc(Cl)ccc23)c(O)c1O	23%	-28%
C/C=C\C=C\C(=O)Nc1cccc(C2=NOC3(C2)C[C@@H](C(N)=O)N(C(=O)C(c2ccccc2)c2ccccc2)C3)c1 (some centres undefined)	0%	1.8µM*
COc1cccc(C2NC(=O)NC(O)(C(F)(F)F)C2C(=O)c2cccnc2)c1OC (centres undefined)	-1%	22µM*
Cc1ccc(NC(=S)Nc2cccc(S(=O)(=O)Nc3c(C)n(C)n(-c4ccccc4)c3=O)c2)cc1	0%	50µM*
Cc1csc(CNc2ncnc3ccc(-c4cccnc4)cc23)c1	2%	3%
COc1cccc(CSc2nc3cc(OC)c(OC)cc3c3nc(CCn4nc(C)cc4C)nn23)c1	.	5%
Cc1cc(C)c2nc(N(Cc3cccnc3)C(=O)c3ccc(S(=O)(=O)N(C)C)cc3)sc2c1	.	-7%
COc1ccc(/C=C/c2nc(S(=O)(=O)c3ccccc3)c(NCCCN(C)C)o2)cc1OC	-3%	?
COc1cccc(N2CCN(C(=O)c3cc4c(=O)n(Cc5ccco5)ccc4nc3C)CC2)c1	.	10µM*
Cc1ccc(NC(=O)Cn2c(=O)ccc3cc(S(=O)(=O)N4CCCC4)ccc32)cc1N(C)C	.	10%
COc1ccccc1Nc1nc(N)nc(CCl)n1	-1%	28µM*
CCOc1ccc(CCNC(=O)c2cc3c(s2)-c2ccccc2OC3)cc1OCC	.	4%
COc1ccccc1N1C(=O)CC(Sc2nccc(C)n2)C1=O (centres undefined)	2%	?
SMILES	SARS PLP yeast	Sm TGR block
COCc1c(Br)c(C)nc2sc3c(=O)n(-c4cccc(Br)c4)nnc3c12	.	0%
CC1=C(C(=O)Nc2ccccc2)C(c2ccccn2)n2nc(SCc3ccccc3)nc2N1 (centres undefined)	.	-2%
COc1ccccc1C1C(C(=O)c2cc3ccccc3o2)=C(O)C(=O)N1CCN1CCOCC1 (centres undefined)	-3%	40µM*
CSc1cccc(Nc2cc(C(=O)NCCCN(C)c3ccccc3)c3ccccc3n2)c1	.	6%
CCN(CC)CC(=O)Nc1sc(C)cc1C(=O)c1ccccc1	8%	-12%
N#Cc1c(NC(=O)CSc2nnc(-c3ccncc3)n2CC2CCCO2)sc2c1CCCC2 (centres undefined)	-1%	0%
S=C1NC2=C(CCC/C2=C\c2ccccc2)C(c2ccccc2)N1 (centres undefined)	-3%	-35%
Cc1cc(C(=O)Nc2cccc(F)c2)c2c(C)nn(-c3cccc(Cl)c3C)c2n1	.	1%
O=C(Cn1c(=O)c2cc(Cl)ccc2n2nncc12)Nc1ccccc1	.	2%
Cc1ccc(C(c2cc(Cl)c3cccnc3c2O)N2CCN(C)CC2)cc1 (centres undefined)	.	0.71µM*
O=C(NC1(C(F)(F)F)NC(=O)N(Cc2ccccc2)C1=O)c1cccnc1 (centres undefined)	-5%	2%
CCN(CC)CCNC(=O)Cn1nc(C)c2c(C)n(-c3ccccc3)nc2c1=O	.	2%
COc1cccc(C2C(C(C)=O)=C(O)C(=O)N2Cc2ccco2)c1 (centres undefined)	1%	-2%
C=CCC1(CC=C)CCCN1C(=O)CC1C(=O)NCCN1Cc1cc(OC)cc(OC)c1 (centres undefined)	-1%	28µM*
O=C(NCc1ccc(Cl)cc1)c1ccc2c(Cl)c3c(nc2c1)CCCC3	.	0%
O=C(CCN1CCN(c2ccccc2)CC1)c1ccc(Br)cc1	-11%	0%
CCOc1ccc(NC(=O)CSc2nc3ccsc3c(=O)n2C(C)CC)cc1 (centres undefined)	.	11%
Cc1c(CC(=O)N2CCCCC2)c(=O)oc2cc(O)ccc12	.	-2%
COc1cccc(C2CC(=O)Nc3c2ccc(C)c3C)c1OC (centres undefined)	.	0%
O=S(=O)(c1ccc(Br)cc1)c1nc(-c2cccs2)oc1SCc1ccccc1F	.	4%
CCCN(C(=O)c1nn(-c2ccc(OC)cc2)c(=O)c2c1c1ccccc1n2C)c1ccc(CC)cc1	.	-8%
CCOc1ccc(CNC(=O)CCCn2c(=O)c3cccn3c3cccnc32)cc1	.	-8%
COc1cc(OC)c(NS(=O)(=O)c2cc3c(cc2C)N(C(C)=O)CCO3)cc1Cl	.	-2%
COc1ccccc1N1CCN(CC(=O)c2ccc(F)cc2)CC1	4%	22µM*
CC(=O)N(C)c1ccc(NC(=S)NC(=O)/C=C/c2ccco2)cc1	1%	28µM*
SMILES	SARS PLP yeast	Sm TGR block
CN(C(=O)CSc1nc(-c2ccccc2)no1)c1ccc(F)cc1	.	4%
Cc1ccc(N2C(=O)CC(Sc3ccccc3C(=O)O)C2=O)cc1 (centres undefined)	-32%	13µM*
CC(=O)c1ccc(NC(=O)c2cc(-c3ccc(C)s3)nc3ccccc23)cc1	.	0%
O=S(=O)(NCCc1csc2nc(-c3ccccc3)nn12)c1ccc(Oc2ccccc2)cc1	.	4%
COc1ccccc1-c1nn(CCC(=O)Nc2ccccc2)c2nc(C)cc(C)c12	.	0%
Fc1cccc(/C=C2\CCCC3=C2NC(=S)NC3c2cccc(F)c2)c1 (centres undefined)	0%	20µM*
COc1ccc(OC)c(NC(=O)CSc2ccc(-c3cccs3)nn2)c1	.	8%
COc1ccc(NC(=O)C(=O)NCC(c2cccnc2)N2CCc3ccccc3C2)cc1 (centres undefined)	.	-2%
O=S(=O)(c1ccc(Br)cc1)c1cnc2ccccc2n1	-1%	14µM*
CCOC(=O)c1ccc(NC(=O)C(C)N(c2ccc(OCC)cc2)S(C)(=O)=O)cc1 (centres undefined)	.	8%
Cc1ccc(S(=O)(=O)CC(=O)Nc2nc3c(C)cccc3s2)cc1	.	2%
COc1cccc2c1cc1c(=O)n(CC(=O)NCc3ccc(C)o3)nc(C)n12	.	4%
COc1ccc(CN(C)CC(=O)Nc2ccccc2C(F)(F)F)cc1	5%	-16%
COC1=C(Nc2ccccc2OC)C(=O)c2ccccc2C1=O	-3%	?
C=CCNC(=S)Nc1ccc(Cl)cc1	15%	-13%
CC[n+]1c(/C=C2\C=C(C)CC(C)C2)sc2ccccc21 (centres undefined)	6%	40µM*
N#CC(C#N)=Cc1ccc(O)c(O)c1	.	1.4µM*
